Assay results taken from ChEMBL document CHEMBL4513149, “CO-ADD screening of MMV (CH) - MMV compounds” (2021).
Measured potencies and affinities stand elsewhere.

Columns and labels:
Klebsiella pneumoniae = settings: Concentration 20 uM; ASSAY_TEST Inhibition of Bacterial Growth; detection method Absorption (OD600); MEDIA CAMHB; plate type 384well; NBS; CORNING #3640; time 18 hr
Candida albicans = settings: 20 µM
Cryptococcus neoformans = settings: Concentration 20 uM; ASSAY_TEST Inhibition of Fungal Growth; detection method Resazurin; Absorption (OD600-OD570); plate type 384well; NBS; CORNING #3640

Compound | Inhibition (Klebsiella pneumoniae) | Inhibition (Candida albicans) | Inhibition (Cryptococcus neoformans)
CCOC(=O)c1c(NC(=O)c2c(F)c(F)c(F)c(F)c2F)sc(C(N)=O)c1C | 11.9% | 5.2% | -6.59%
CCCNC(=O)N1CCC2(CC1)CC(=O)c1cc(C)ccc1O2 | 17.38% | 2.86% | -8.06%
Nc1ncnc2c1ncn2C[C@@H](O)[C@@H](O)C(=O)O [ERITADENINE] | 17.23% | 3.88% | -6.54%
COc1ccc(-c2cnc3ccc(NCc4ccc(S(N)(=O)=O)cc4)nn23)cn1 | 16.22% | 4.45% | -9.08%
Brc1c(-c2ccc3c(c2)OCO3)nc2ncccn12 | 12.72% | 3.56% | -13.08%
COc1cc(C2=NCCN2)ccc1-n1cc(-c2cccc(C3=NCCN3)c2)nn1.O=CO.O=CO | 8.01% | 2.32% | 7.56%
COC(=O)c1cccc2oc(-c3cccc(OC)c3NC(=O)c3cc(-c4ccccc4)on3)nc12 | 13.16% | 8.19% | -3.51%
Cc1cc(C)c2cc(C(=O)NC3CCCCCCC3)[nH]c2c1 | 18.42% | 3.94% | -6.05%
O=C(Nc1ccc(F)c(-c2nc3cc(-c4ccccc4)cnc3[nH]2)c1)N1CCCC1 | 7.38% | 49.9% | -3.95%
Cc1cc(OCC(=O)NCc2ccccc2)c2cc(Br)ccc2n1 | 6.14% | 0.18% | -5.48%
CC(C)(C)c1cnc(NC(=O)c2ccccc2O)s1 | 10.5% | 11.6% | 5.21%
O=C(NCCc1c[nH]c2ccccc12)c1cc2ccccc2oc1=O | 9.33% | 4.19% | -9.92%
Cc1cc2nc(NC(=O)C(C)(C)C)nc(Cl)c2n1Cc1ccc(Cl)cc1 | 1.22% | 3.57% | -0.22%
Cc1nn2c(O)c3c(nc2c1-c1ccc(F)cc1)CCCC3 | 11.6% | 3.69% | -6.74%
CS(=O)(=O)Cc1nc2ccccc2oc1=O | 16.91% | 1.55% | -16.09%
O=C(NCCN1CCCC1)c1cc(NCCN2CCOCC2)nc2ccc(Cl)cc12 | 16.49% | 2.97% | -7.83%
Cc1cccc(-c2nc(Nc3ccncn3)c3sccc3n2)n1 | 15.76% | 3.59% | 61.44%
CC(C)n1nc(-c2cc3c(Cl)cccc3[nH]2)c2c(N)ncnc21 | 6.59% | 5.11% | -4.09%
Nc1ncc(Br)cc1-c1nc2cc(Cl)cnc2[nH]1 | 20.39% | 9.81% | 7.04%
CC1(C)Cc2c(c(N3CCOCC3)nc3snc(Br)c23)CO1 | 3.58% | 13.1% | -2.44%
CC(C)n1ncc2c(C(=O)NCC(c3cccs3)N3CCOCC3)cc(-c3ccccc3)nc21 (centres undefined) | 8.44% | 4.59% | -15.65%
Cc1cnc(N2CCN[C@@H](Cc3ccccc3)C2)nc1Oc1ccc(-n2ccnc2)cc1.Cl | 8.14% | 2.69% | -5.74%
CCc1cc(=O)n(C)c(SC(C)C(=O)Nc2ccc(F)cc2)n1 (centres undefined) | 3.6% | 0.76% | -9.3%

Compound | Inhibition (Klebsiella pneumoniae) | Inhibition (Candida albicans) | Inhibition (Cryptococcus neoformans)
c1ccc(-c2cc(N3CCCCC3)c3ccccc3n2)nc1 | 14.97% | -0.2% | -6.72%
Cc1cc(C)cc(COc2ccc3c(C)c(CCC(=O)O)c(=O)oc3c2C)c1 | 9.77% | 6.48% | -0.19%
Cc1nn(C(=O)Nc2cccc(C(F)(F)F)c2)c(C)c1Sc1ncccn1 | 9.64% | 2.23% | -2.75%
O=C(CCC1CCCCC1)Nc1cccc(-c2nnc(-c3ccco3)o2)c1 | 9.71% | 5.6% | -12.99%
CC(C)C(Oc1cccc2ccccc12)C(=O)O (centres undefined) | 6.53% | 8.4% | 4.84%
CS(=O)(=O)c1cccc(-c2cnc3[nH]cc(-c4ccc(CCC(=O)O)cc4)c3c2)c1 | 6.09% | 11.3% | -4.04%
COc1ccc(-c2onc(C(F)(F)F)c2-c2ccc(Cl)cc2)c(O)c1 | 9.85% | 2.64% | 8.78%
Cl.NCC(c1cccs1)S(=O)(=O)c1ccccc1 (centres undefined) | -0.58% | 3.86% | -1.15%
CC(=O)Nc1ccc(NC(=O)c2cc(-c3cc(Cl)ccc3O)n[nH]2)cc1 | -16.31% | 54.8% | 0.66%
CCC(NC(=O)c1ccccc1NC(=O)c1ccc(C)cc1)C(=O)OC (centres undefined) | 8.73% | 4.2% | -3.77%
COc1cc(C2=NCCN2)ccc1-c1cn(-c2cccc(C3=NCCN3)c2)nn1 | 15.15% | 2.69% | 3.58%
Cc1nnc(NC(=O)c2cn(-c3ccccc3)nc2-c2ccccc2C)o1 | 13% | 4.27% | -7.03%
N=C(N)c1ccc(-c2cc(-c3ccccc3)on2)cc1 | 18.39% | 3.34% | -9.38%
C[C@H](C(N)=O)N1CCCC[C@@H]1c1ccc(OCc2cccc(F)c2)cc1 | 9.46% | 2.97% | -6.98%
O=C(NC1=NCCS1)c1sc2cc(F)ccc2c1Cl | 1.67% | 8.69% | -16.39%
CN1CCCN(C(c2ccccc2)c2ccc(Cl)cc2)CC1 (centres undefined) [HOMOCHLORCYCLIZINE] | 10.44% | 2.84% | -6.27%
CS(=O)(=O)N1CCC(Cn2nc(Cc3cccc4ccccc34)c3c(N)ncnc32)CC1 | 11.77% | 2.39% | -6.98%
Cc1cc(NCC(C)C)c2[nH]nc(-c3ccccc3)c2n1 | 16.32% | 0.11% | -5.87%
FC(F)(F)c1cc(NCCc2ccccc2)nc(-c2ccccn2)n1 | -3.94% | 1.73% | -6.05%
CCS(=O)(=O)N(Cc1ccco1)Cc1cc2ccc(C)cc2nc1O | 2.3% | 3.52% | -6.36%
COc1cccc(OCC(=O)c2ccc(Br)cc2)c1 | -4.37% | 4.44% | -12.88%
Cc1[nH]c2cc(F)cc(F)c2c(=O)c1-c1ccc(Oc2ccc(OC(F)(F)F)cc2)cc1 | 5.11% | 3.94% | -10.28%
c1ccc2c(c1)CN(CC1CC1)CC1(CCN(Cc3c[nH]c4cnccc34)CC1)O2 | 8.97% | 4.16% | -4.09%

Compound | Inhibition (Klebsiella pneumoniae) | Inhibition (Candida albicans) | Inhibition (Cryptococcus neoformans)
Cl.c1ccc(C[C@@H]2CN(c3nccc(Oc4ccc(-n5ccnc5)cc4)n3)CCN2)cc1 | 13.63% | 3.57% | -6.59%
CCc1ccc([C@@H]2C[C@H](C(F)(F)F)n3ncc(C(=O)NCc4ccc(OC)cc4)c3N2)cc1 | 2.88% | 5.42% | -1.28%
COc1cccc(OC)c1C(=O)Nc1ccc(Cl)c(-c2nc3ccccc3s2)c1 | 2.41% | 4.58% | -8.77%
CNC(=O)c1nn(C)c2c1C(C)(C)Cc1cnc(Nc3ccc(N4CCN(C)CC4)cc3)nc1-2 [MILCICLIB] | -10.97% | 4.83% | -4.76%
COc1ccc(N(CCc2cccc(C)n2)C(=O)C2CCCCC2)cc1 | 6.26% | -0.29% | -4.98%
CNC(=O)C1Cc2c([nH]c3cc(Cl)ccc23)C2(CCN(CCc3ccccc3)CC2)N1 (centres undefined) | 10.39% | 3.22% | -13.49%
CCn1ncc2c(NC3CCOCC3)c(CNC(=O)c3ccnn3C)c(C)nc21 | -4.12% | 0.07% | -8.07%
Cc1nc2ccccn2c1C(=O)NCc1ccc(Cl)cc1 | 17.8% | 2.86% | -5.69%
CC1=Nc2ccc(Cl)cc2C(c2ccccc2)N1CCNC(=O)CN(C)C (centres undefined) | 16.36% | 1.95% | 10.1%
COc1cc(OC)cc(C(=O)NCC2Cc3cc(Cl)cc(-c4ccncc4)c3O2)c1 (centres undefined) | 8.14% | 4.34% | -5.78%
CC1CCCCN1C(=O)NCCc1coc(-c2ccc(F)cc2)n1 (centres undefined) | 15.76% | 3.66% | -14.62%
CN1CCN(S(=O)(=O)c2ccc(-c3ccc4c(Nc5ncc(Cl)cn5)ccnc4c3)cc2)CC1 | 7.93% | 4.17% | -3.42%
CC(Oc1ccccc1)C(=O)Nc1nc(-c2ccccn2)cs1 (centres undefined) | -2.79% | -0.26% | -5.96%
CN1CCN(S(=O)(=O)c2ccc(-c3ccc4c(Nc5ccc6nn[nH]c6c5)ccnc4c3)cc2)CC1 | 5.15% | 4.6% | -7.38%
COc1ccc(-c2cnc3ccc(N4CCCC4)nn23)cc1OC | 12.07% | 4.32% | -8.28%
COc1ccc(-c2cncc3ccc(C(=O)NCCCn4ccnc4)nc23)cc1 | 3.32% | 4.61% | -8.59%
CC(=O)N(CCN(C(=O)c1ccc(F)cc1)c1ccccc1)c1ccccc1 | 8.37% | 4.16% | -8.06%
COc1ccc(S(=O)(=O)Nc2ccc(CN3CCN(C(=O)c4cccc(C#N)c4)CC3)cc2)cc1 | 6.9% | 1.12% | -8.14%
COc1ccc(N(CCc2cccc(C)n2)C(C)=O)cc1 | 13.85% | 2.97% | -4.26%
CC(C)C(C(=O)Nc1ccc(S(=O)(=O)N(C)C)cc1)c1ccc(Cl)cc1 (centres undefined) | -12.7% | 4.83% | -3.24%
O=C(OCc1ccccc1)N1CCC(c2cc(-c3ccncc3)c(-c3ccc(F)cc3)[nH]2)CC1 | 6.24% | 3.85% | -11.48%
COc1ccc(C2=NN(C3CCCCCC3)C(=O)[C@@H]3CC=CC[C@H]23)cc1OCCCCOc1ccc(-c2nnn[nH]2)cc1 | 8.89% | 6.64% | -7.83%
